In PubChem BioAssay:
Activity calls are given as the source filed them.

Legend:
Albumin (Bos taurus) = Albumin (Bos taurus) (UniProt P02769); test: bovine serum albumin binders on microarray, profiling panel, artefact control for SMM control protein annotation, biochemical, small-molecule microarray, Alexa647 label, 635/667 nm fluorescence (AID 1118); conditions: BSA-A647 binding, fluorescence 635 nm, higher = more signal;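 also: score merges 667 nm emission intensity and signal-to-noise per printed compound spot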
Sequence of Albumin (Bos taurus) (P02769 whole entry, looked up): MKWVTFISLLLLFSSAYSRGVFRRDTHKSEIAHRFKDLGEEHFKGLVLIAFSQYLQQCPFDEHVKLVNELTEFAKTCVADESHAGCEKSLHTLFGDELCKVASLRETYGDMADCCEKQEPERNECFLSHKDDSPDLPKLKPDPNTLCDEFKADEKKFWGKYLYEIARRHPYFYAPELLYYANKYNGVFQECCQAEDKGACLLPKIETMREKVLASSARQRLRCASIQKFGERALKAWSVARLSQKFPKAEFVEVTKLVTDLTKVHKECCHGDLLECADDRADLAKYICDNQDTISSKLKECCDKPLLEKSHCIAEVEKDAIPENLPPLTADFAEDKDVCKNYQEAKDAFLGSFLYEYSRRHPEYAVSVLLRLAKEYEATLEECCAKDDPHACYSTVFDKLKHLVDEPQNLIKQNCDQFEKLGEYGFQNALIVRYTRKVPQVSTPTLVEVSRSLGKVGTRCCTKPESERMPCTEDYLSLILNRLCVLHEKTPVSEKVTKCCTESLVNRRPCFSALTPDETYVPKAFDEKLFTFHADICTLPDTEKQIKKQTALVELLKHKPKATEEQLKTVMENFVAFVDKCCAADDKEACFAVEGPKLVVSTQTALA

[1] = small-molecule microarray binders of probe aXIP, primary screen, biochemical, NeuroSMM set, 635/667 nm fluorescence (AID 1119); conditions: higher = more signal, called active from +8 up or from −8 down;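 also: probe is the protein aXip251-270 applied at 1 µg/mL to compound-printed slides; binding of probe to printed compounds measured as 667 nm fluorescence plus signal to noise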
[2] = small-molecule binders of probe aNOTCH3, primary screen, biochemical, small-molecule microarray, 635/667 nm fluorescence (AID 1120); conditions: higher = more signal;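 also: probe is a biotin-tagged antibody raised against NOTCH3 rather than NOTCH3 protein; score merges spot fluorescence near 667 nm with spot signal to noise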
[3] = small-molecule binders of probe aNOTCH2, primary screen, biochemical, small-molecule microarray, 635/667 nm fluorescence (AID 1121); conditions: higher = more signal;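 also: score merges feature fluorescence read at 667 nm with its signal to noise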
[4] = target: Carbonic anhydrase 2 (Homo sapiens) (UniProt P00918); test: CAII small-molecule binders, profiling panel, biochemical, small-molecule microarray, Alexa647-labelled CAII (AID 1122); conditions: CAII-A647 binding fluorescence, higher = more signal
[5] = COS7 lysate on small-molecule microarray, probe aHis, 635 nm (AID 1123); conditions: COS7 cell lysate, fluorescence, higher = more signal;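 also: z-score combines 667nm fluorescence intensity with signal-to-noise per printed compound spot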
[6] = compound binding in COS7 lysate, probe aLAP1, primary screen, cell lysate, small-molecule microarray (AID 1124); conditions: probe aLAP1, fluorescence, higher = more signal;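 also: lysate comes from COS7 cells expressing LAP1 and is applied at 0.3 µg/mL; score merges spot fluorescence near 667 nm with signal-to-noise over triplicate slides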
Sam68 (KHDRBS1) = test: Sam68 small-molecule binders, primary screen, biochemical, small-molecule microarray, 635 nm fluorescence (AID 1125); conditions: small-molecule microarray binding, higher = more signal;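 also: score merges 667 nm channel intensity with signal to noise over triplicate slides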
[7] = system: Chordin-like protein 2 (CHRDL2); test: CHRDL2 small-molecule binders, primary screen, biochemical, small-molecule microarray, 635 nm fluorescence (AID 1126); conditions: small-molecule microarray binding, fluorescence 635 nm; higher = more signal;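 also: printed compound slides probed with Chrdl2 protein at 4 µg/mL for 1 h at 4 C; score merges 667 nm emission intensity with signal to noise over three replicate slides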
[8] = target: Concanavalin-A (Canavalia ensiformis) (UniProt P02866); test: ConA small-molecule binders, primary screen, artefact control for SMM control protein annotation, biochemical, small-molecule microarray, Alexa647 label, 635 nm (AID 1127); conditions: ConA-A647 binding fluorescence, higher = more signal;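 also: z combines 667 nm emission intensity with signal-to-noise across three replicate slides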
Sequence of Concanavalin-A (Canavalia ensiformis) (P02866 whole entry, looked up): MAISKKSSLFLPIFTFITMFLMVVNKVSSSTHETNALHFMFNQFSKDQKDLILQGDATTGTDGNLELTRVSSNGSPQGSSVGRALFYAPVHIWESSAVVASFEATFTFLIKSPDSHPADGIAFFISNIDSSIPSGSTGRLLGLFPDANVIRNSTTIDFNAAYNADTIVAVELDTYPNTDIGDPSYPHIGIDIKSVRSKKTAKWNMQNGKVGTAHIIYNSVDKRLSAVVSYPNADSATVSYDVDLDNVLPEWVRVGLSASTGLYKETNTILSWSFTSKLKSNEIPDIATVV

[9] = anti-His antibody binders, primary screen, artefact control for SMM control protein annotation, biochemical, small-molecule microarray, 635 nm fluorescence (AID 1128); conditions: anti-His Alexa647 antibody binding, higher = more signal;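 also: score merges feature fluorescence with signal-to-noise for each printed compound spot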
[10] = system: Human papillomavirus type 1a E7 protein (residues 1-88); test: HPV1a E7 small-molecule binders, primary screen, biochemical, small-molecule microarray, residues 1-88, 635 nm (AID 1129); conditions: small-molecule microarray binding, fluorescence 635 nm; higher = more signal
[11] = target: Focal adhesion kinase 1 (Homo sapiens) (UniProt Q05397); test: small-molecule microarray binders of FAK, primary screen, biochemical, 635/667 nm fluorescence, BSA, DTT (AID 1130); conditions: PTK2 binding, 635 nm fluorescence, higher = more signal;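 also: composite of spot emission at 667 nm and signal to noise over triplicate slides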
Sequence of Focal adhesion kinase 1 (Homo sapiens) (Q05397 whole entry, looked up): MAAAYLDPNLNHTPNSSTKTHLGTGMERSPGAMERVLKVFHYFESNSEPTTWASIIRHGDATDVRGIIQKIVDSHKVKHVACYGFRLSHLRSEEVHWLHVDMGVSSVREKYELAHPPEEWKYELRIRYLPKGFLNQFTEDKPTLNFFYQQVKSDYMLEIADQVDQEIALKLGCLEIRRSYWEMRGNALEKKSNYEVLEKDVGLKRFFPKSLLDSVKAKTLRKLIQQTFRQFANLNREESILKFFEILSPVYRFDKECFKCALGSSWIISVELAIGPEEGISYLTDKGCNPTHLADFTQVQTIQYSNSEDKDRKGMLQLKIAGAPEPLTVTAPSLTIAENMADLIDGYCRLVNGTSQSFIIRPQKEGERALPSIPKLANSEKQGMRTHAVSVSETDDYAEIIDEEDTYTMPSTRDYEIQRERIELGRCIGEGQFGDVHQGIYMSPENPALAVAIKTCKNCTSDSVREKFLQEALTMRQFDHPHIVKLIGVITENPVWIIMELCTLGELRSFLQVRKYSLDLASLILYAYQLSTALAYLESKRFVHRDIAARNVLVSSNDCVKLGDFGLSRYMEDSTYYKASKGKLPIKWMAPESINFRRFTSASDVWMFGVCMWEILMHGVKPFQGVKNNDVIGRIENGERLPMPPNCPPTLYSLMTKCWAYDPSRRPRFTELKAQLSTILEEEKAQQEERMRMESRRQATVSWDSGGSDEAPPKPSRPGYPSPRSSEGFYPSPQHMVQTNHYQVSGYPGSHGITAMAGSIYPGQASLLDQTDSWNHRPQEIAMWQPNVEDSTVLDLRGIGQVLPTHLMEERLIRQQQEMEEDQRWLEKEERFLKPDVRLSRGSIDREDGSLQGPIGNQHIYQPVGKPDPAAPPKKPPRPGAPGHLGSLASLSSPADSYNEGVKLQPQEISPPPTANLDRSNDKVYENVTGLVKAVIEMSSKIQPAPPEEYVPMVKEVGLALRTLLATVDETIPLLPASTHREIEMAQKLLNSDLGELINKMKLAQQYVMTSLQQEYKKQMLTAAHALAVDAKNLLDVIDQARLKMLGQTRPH

[12] = system: Fibrinogen (Alexa647-labelled); test: fibrinogen binders on compound microarrays, profiling panel, artefact control for SMM control-protein annotation, biochemical, small-molecule microarray, 635/667 nm fluorescence (AID 1131); conditions: fibrinogen-A647 binding fluorescence, higher = more signal;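 also: z-score merges 667 nm fluorescence with per-spot signal-to-noise over triplicate slides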
[13] = target: Follistatin (Homo sapiens) (UniProt P19883); test: follistatin binders on small-molecule microarrays, primary screen, biochemical, small-molecule microarray, 635/667 nm fluorescence (AID 1132); conditions: FST binding, 635 nm fluorescence, higher = more signal
Sequence of Follistatin (Homo sapiens) (P19883 whole entry, looked up): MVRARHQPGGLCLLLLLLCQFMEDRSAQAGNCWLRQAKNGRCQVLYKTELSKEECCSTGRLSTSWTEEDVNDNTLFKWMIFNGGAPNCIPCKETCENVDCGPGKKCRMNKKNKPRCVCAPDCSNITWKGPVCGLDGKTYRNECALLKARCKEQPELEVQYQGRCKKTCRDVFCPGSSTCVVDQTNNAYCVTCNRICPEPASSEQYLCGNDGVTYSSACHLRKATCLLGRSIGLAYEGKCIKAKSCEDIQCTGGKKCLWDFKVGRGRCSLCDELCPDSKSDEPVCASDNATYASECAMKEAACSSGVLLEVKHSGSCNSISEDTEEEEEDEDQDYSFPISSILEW

[14] = target: Fibroblast growth factor 2 (Homo sapiens) (UniProt P09038); test: FGF2 binders on small-molecule microarrays, primary screen, biochemical, small-molecule microarray, 635/667 nm fluorescence (AID 1133); conditions: small-molecule microarray binding, FGF2, fluorescence 635/667; higher = more signal
Sequence of Fibroblast growth factor 2 (Homo sapiens) (P09038 whole entry, looked up): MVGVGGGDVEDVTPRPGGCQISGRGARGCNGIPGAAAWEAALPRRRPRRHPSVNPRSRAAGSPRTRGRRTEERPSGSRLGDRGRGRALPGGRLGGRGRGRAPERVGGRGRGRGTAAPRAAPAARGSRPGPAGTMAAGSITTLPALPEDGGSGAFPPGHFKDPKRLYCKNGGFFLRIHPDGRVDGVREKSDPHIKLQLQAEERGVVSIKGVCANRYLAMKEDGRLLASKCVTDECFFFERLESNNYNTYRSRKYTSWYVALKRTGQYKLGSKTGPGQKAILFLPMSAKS

[15] = mitochondrial membrane potential change in A549 cells, profiling panel, cell-based, JC-1 fluorescence, basal, 24 h, 100 nL (AID 1138); conditions: higher = more signal;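 also: A549 lung adenocarcinoma cells under basal conditions with no added stimulus; test concentration not given here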
Lefty1 = Lefty1 binders on small-molecule microarrays, primary screen, biochemical, small-molecule microarray, 635/667 nm fluorescence (AID 1139); conditions: small-molecule microarray binding, fluorescence 635/667; higher = more signal
[16] = system: wheat germ agglutinin (Triticum aestivum), Alexa647-labelled; test: wheat germ agglutinin binders on compound microarrays, profiling panel, artefact control for SMM control-protein annotation, biochemical, small-molecule microarray, 635/667 nm fluorescence (AID 1140); conditions: WGA-A647 binding, 635 nm fluorescence, higher = more signal;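 also: score merges 667 nm feature emission with signal to noise over triplicate slides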
[17] = target: Luciferin 4-monooxygenase (Photinus pyralis) (UniProt P08659); test: firefly luciferase enzyme inhibitors, primary screen, biochemical, luminescence, purified enzyme, 2006 set (AID 1141); conditions: SteadyGlo luminescence, 30 min, higher = more signal, called active from +8 up or from −8 down;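 also: cell-free assay with purified firefly luciferase at 100 ng per well in PBS; test concentration not given here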
Sequence of Luciferin 4-monooxygenase (Photinus pyralis) (P08659 whole entry, looked up): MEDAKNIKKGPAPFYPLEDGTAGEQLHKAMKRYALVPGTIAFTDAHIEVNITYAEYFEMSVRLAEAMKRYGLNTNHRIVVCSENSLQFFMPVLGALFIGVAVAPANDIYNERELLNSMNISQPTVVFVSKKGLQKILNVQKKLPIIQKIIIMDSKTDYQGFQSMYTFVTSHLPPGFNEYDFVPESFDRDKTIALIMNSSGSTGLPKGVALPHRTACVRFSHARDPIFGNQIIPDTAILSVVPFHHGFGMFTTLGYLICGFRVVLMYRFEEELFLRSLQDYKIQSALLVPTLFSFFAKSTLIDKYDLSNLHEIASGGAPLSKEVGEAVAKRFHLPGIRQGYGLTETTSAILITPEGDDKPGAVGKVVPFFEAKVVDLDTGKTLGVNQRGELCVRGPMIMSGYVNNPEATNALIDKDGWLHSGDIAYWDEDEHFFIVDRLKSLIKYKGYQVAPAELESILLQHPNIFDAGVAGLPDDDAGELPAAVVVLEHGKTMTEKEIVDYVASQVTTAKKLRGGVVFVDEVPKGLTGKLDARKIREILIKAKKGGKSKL

| Compound | composite z-score (Albumin (Bos taurus)) | composite Z-score [1] | composite z-score [2] | composite z-score [3] | composite z-score [4] | composite z-score [5] | composite z-score [6] | composite z-score (Sam68 (KHDRBS1)) | composite z-score [7] | composite z-score [8] | composite z-score [9] | composite z-score [10] | composite z-score [11] | composite z-score [12] | composite z-score [13] | composite z-score [14] | z-score [15] | composite z-score (Lefty1) | composite z-score [16] | z-score [17] |
| --- | --- | --- | --- | --- | --- | --- | --- | --- | --- | --- | --- | --- | --- | --- | --- | --- | --- | --- | --- | --- |
| CCOC(=O)[C@H](Cc1ccccc1)NC(=O)CCC1CC(OC(=O)NCc2cccc3ccccc23)CC2(CCCC(COC(=O)NCC(c3ccccc3)c3ccccc3)O2)O1 (stereo not given in full) | 0.313 | 0.793 (inactive) | 0.062 | -0.169 | 0.394 | 0.468 | -0.0448 | 0.914 | 0.203 | 0.256 | 1.06 | 0.455 | 0.384 | 0.853 | 0.411 | 0.39 | -0.243 | 0.589 | -0.0722 | 0.611 (inactive) |
| COC(=O)[C@H](C)NC(=O)CCC1CC(OC(=O)NCc2cccc3ccccc23)CC2(CCCC(COC(=O)NCC(c3ccccc3)c3ccccc3)O2)O1 (stereo not given in full) | 0.576 | -0.171 (inactive) | 0.0242 | -0.0895 | 0.553 | 1.27 | 0.433 | 1.32 | -0.087 | 0.423 | 1.04 | 1.15 | 0.713 | 0.665 | 0.376 | 0.227 | 1.17 | 0.554 | 0.661 | 1.22 (inactive) |
| CO[C@@H]1COC(=O)[C@H](CCSC)NC(=O)CC=C[C@@H](C)COC(=O)[C@H](C)NC(=O)CC=C[C@H]1C | -1.04 | 0.327 (inactive) | 0.187 | -0.0907 | -0.0169 | -0.395 | 0.36 | 1.28 | 1.15 | -0.19 | -0.229 | 0.255 | -0.342 | -0.433 | 0.96 | 1.62 | 0.812 | 1.2 | -0.543 | -1.2 (inactive) |
